In the library only some 27% were active in any assay of this set; here they are far more common.
CYP2C9 inhib = inhibitors of human CYP2C9. 96,000 compounds, 20% hits. P11712. inhibition, % at 5 µM. CYP2C9 Supersomes, luciferin-H conversion, luminescence;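 active = blocking of liver enzyme CYP2C9 beyond about 50% at 5 µM, limit read from the data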
Target sequence (P11712 whole entry, looked up): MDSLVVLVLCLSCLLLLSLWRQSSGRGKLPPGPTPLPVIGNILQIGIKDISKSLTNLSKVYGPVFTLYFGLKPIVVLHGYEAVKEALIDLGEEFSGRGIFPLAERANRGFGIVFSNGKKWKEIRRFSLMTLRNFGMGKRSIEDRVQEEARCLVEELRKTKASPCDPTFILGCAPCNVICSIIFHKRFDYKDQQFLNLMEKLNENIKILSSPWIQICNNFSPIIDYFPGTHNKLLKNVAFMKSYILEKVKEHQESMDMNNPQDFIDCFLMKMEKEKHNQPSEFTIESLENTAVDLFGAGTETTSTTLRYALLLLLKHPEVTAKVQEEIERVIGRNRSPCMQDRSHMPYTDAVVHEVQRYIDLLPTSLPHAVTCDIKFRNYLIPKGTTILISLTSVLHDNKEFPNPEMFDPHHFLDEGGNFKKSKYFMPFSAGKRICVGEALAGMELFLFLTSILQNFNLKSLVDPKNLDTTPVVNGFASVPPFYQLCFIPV
CYP2C9 act = CYP2C9 (human) activation; recombinant CYP2C9, luciferin-H conversion, luminescence; active compounds read high; factor 1 = untreated enzyme, 0 = blocked; activation factor at 5 µM; 96,000 compounds, 1.4% hits; AID 1024;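 active = activation factor of 2 or more for CYP2C9 at a 5 µM dose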
CYP2C19 inh = blocks human cytochrome P450 2C19; CYP2C19 Supersomes, luciferin-H EGE luminescence, 30 min; inhibition, % at 5 µM; 96,000 compounds, 21% hits; AID 778;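 active = CYP2C19 inhibition above a set limit at 5 µM in the primary screen, cut at about 50% in these data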
Cav32 inh = human Cav3.2 channel inhibition, primary screen. Cav3.2-expressing cells, Fluo-4 calcium fluorescence FDSS; active compounds read low. 100,000 compounds, 4% hits. B-score at 10 µM. AID 449739;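 active = single-dose well whose peak fluorescence ratio is a statistical outlier from its plate by either plate-standardised score or position-corrected B-score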
CYP2C19 activ = activators of human cytochrome P450 2C19 | P33261 | recombinant CYP2C19, luciferin-H EGE luminescence; active compounds read high; 0 = fully inhibited enzyme, 1 = untreated enzyme | activation factor at 5 µM | 96,000 tested, under 10 active;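 active = activation factor of at least 2 at 5 µM in the primary screen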
Large screens that a line does not name were inactive; ! = not confirmed by another sample.

CC(NC(=O)c1cccnc1)c1ccc2c(c1)OCO2 (stereo not given)	none
C/C(=C\c1ccccc1)C(=O)NC1CCSC1=O (stereo not given)	none
COc1ccc(NC(=O)CSc2ncn(-c3ccccc3)n2)cc1Cl	none
CCC(=O)N1CCN=C1SCc1ccc(Cl)cc1	CYP2C19 inh 84
O=C(Cn1c(C(=O)N2CCN(C3CCCCC3)CC2)cc2sccc21)c1ccccc1	CYP2C9 inhib 73, CYP2C19 inh 87
O=S(=O)(c1ccc2c(c1)C(=NO)c1cc(S(=O)(=O)N3CCCCC3)ccc1-2)N1CCCCC1	Cav32 inh -6.4
COC(=O)c1ccccc1NC(=O)c1cc(-c2cccs2)on1	CYP2C9 act 2
Cc1ccc(C2=CC(c3ccccc3)n3ncnc3N2)cc1 (stereo not given)	none (no result: CYP2C9 inhib, CYP2C9 act, CYP2C19 inh, CYP2C19 activ)
CCCCCCc1nnc(N)s1	none
Cc1cccc(/N=C/c2c(O)cc(C)oc2=O)n1	none
COc1ccc(N(CC(=O)Nc2cc(Cl)ccc2OC)S(=O)(=O)c2c(C)noc2C)cc1	CYP2C9 inhib 89, CYP2C19 inh 90
CC(C)(C)c1csc(N(CCC#N)CCC#N)n1	CYP2C9 inhib 56, CYP2C19 inh 54
CCOC(=O)Cn1c(N2CCOCC2)nc2c1c(=O)[nH]c(=O)n2C	none
Cc1ccc(NC(=O)c2c(C)noc2C)cc1	none
CCn1nnnc1SCC(=O)Nc1ccc2c(c1)OCO2	none (no result: CYP2C9 inhib, CYP2C9 act, CYP2C19 inh, CYP2C19 activ)
C=CCOC(=O)/C(=C\c1ccc(OC)cc1)NC(=O)c1ccco1	CYP2C19 inh 55.0 (no result: Cav32 inh)
Cc1nn(C)c(C)c1S(=O)(=O)N(CC(=O)N1CCc2ccccc21)c1ccc(C(C)C)cc1	CYP2C9 inhib 74, CYP2C19 inh 59
O=C(c1coc2ccc(O)c(CN3CCOCC3)c12)C1CC1	none
CCOc1ccc2nc(SCC(=O)c3ccccc3)sc2c1	none
Cc1onc(-c2ccccc2Cl)c1C(=O)NCc1ccco1	CYP2C19 inh 50.7
Cc1cccc2cc(CN(Cc3nnnn3Cc3ccco3)C3CCCC3)c3nnnn3c12	CYP2C9 inhib 94, CYP2C19 inh 92 (no result: Cav32 inh)
CCOC(=O)c1nnc(-c2ccccc2)o1	Cav32 inh -4.5
CCOC(=O)C1CCN(C(=O)CN(c2ccc(OC)cc2)S(=O)(=O)c2c(C)noc2C)CC1	none
O=c1sc2ccccc2n1CCOc1ccccc1	CYP2C9 inhib 88, CYP2C19 inh 98
CCc1ccc2[nH]c(=O)c(C(c3nnnn3CCOC)N3CCN(c4ccc(F)cc4)CC3)cc2c1 (stereo not given)	CYP2C9 inhib 69, CYP2C19 inh 96, Cav32 inh -5.7
Cc1nc(SCc2cccc(F)c2)[nH]c(=O)c1C#N	CYP2C9 inhib 75
CCCn1c2ccccc2c2nnc(SCC(=O)Nc3nnc(CC(=O)OCC)s3)nc21	CYP2C9 inhib 98.4, CYP2C19 inh 94.6
O=C(Nc1cccc(C(F)(F)F)c1)c1cc(-c2cccs2)on1	CYP2C9 act 2.5
Cc1ccc(S(=O)(=O)NC(=O)N2CCC(C)CC2)cc1	none (no result: Cav32 inh)
O=C1CN=C(Nc2cccc(C(F)(F)F)c2)N1C1CCCC1	CYP2C9 inhib 82, CYP2C19 inh 72
CCOC(=O)C1CCCN(C(=O)c2cn(CC)c3ccc(S(=O)(=O)N4CCCC4)cc3c2=O)C1 (stereo not given)	none
O=C(O)CCc1ccc(-c2ccc(F)cc2)n1Cc1ccco1	CYP2C19 inh 57
COc1ccc2c(C=Nc3c(C)n(C)n(-c4ccccc4)c3=O)c(O)n(Cc3ccco3)c(=O)c2c1	CYP2C9 inhib 72.2!, CYP2C19 inh 59.7!
CCc1cc(=O)oc2c(C)c(O)c(CN3CCCCC3)cc12	none
CS(=O)(=O)c1ccc2nc(N)sc2c1	none
CN1CCN(Cn2cc(/C=C/C(=O)c3ccccc3)c3ccccc32)CC1	CYP2C9 inhib 96, CYP2C19 inh 81
COc1cccc(OC)c1OCCNCC1COc2ccccc2O1 (stereo not given)	none (no result: CYP2C9 inhib, CYP2C9 act, CYP2C19 inh, CYP2C19 activ)
COc1ccc(-c2c3c(=O)n(C)c(=O)n(C)c3cn2C2CCCCC2)cc1	CYP2C9 inhib 77, CYP2C19 inh 70
O=S(=O)(NC1CCN(Cc2ccccc2)CC1)c1cccc(S(=O)(=O)N2CCOCC2)c1	CYP2C19 inh 54
Cc1ccc(-c2noc(CN(C(=O)C(c3ccccc3)c3ccccc3)C(C)C)n2)cc1	CYP2C9 inhib 66, Cav32 inh -8.5
CCn1c(-c2cccc(Br)c2)n[nH]c1=S	CYP2C19 inh 76
CC(C)OC(=O)CSc1nnc(Cc2ccccc2)n1C	none
CC(C)c1ccc(S(=O)(=O)N2CCN(C(=O)c3cccc(F)c3)CC2)cc1	CYP2C9 inhib 66.6, CYP2C19 inh 67.0
COC(=O)c1nn(-c2ccccc2)c(Sc2ccc(OC)cc2)c1/C=N/O	none
C=CCn1c(O)c(C(CC)=Nc2ccccc2NC(=O)CC)c(=O)[nH]c1=O	CYP2C9 inhib 60, CYP2C19 inh 72
CCSc1nc2ccccc2[nH]1	none
CCOc1ccc(NC(=O)N(CCCN2CCOCC2)Cc2cccnc2)cc1	CYP2C9 inhib 54, CYP2C19 inh 78
CCn1c(SCC(=O)N2CCCc3ccccc32)nc2ccccc2c1=O	CYP2C9 inhib 97, CYP2C19 inh 69, Cav32 inh -6.9
C=CCOc1ccc(NC(=O)C(=O)NCCCn2ccnc2)cc1	none
COc1ccc(S(=O)(=O)Nc2cc(C(C)C)c(O)cc2C)cc1	CYP2C19 inh 88, Cav32 inh -4.8
Cc1ccc2nc(SCCC(=O)O)cc(C)c2c1	none
Cc1ccc(C)c(Cn2nnc3c(=O)[nH]c(C(=O)NCC4CCCO4)nc32)c1 (stereo not given)	none (no result: CYP2C9 inhib, CYP2C9 act, CYP2C19 inh, CYP2C19 activ)
C=CCn1c(=O)n(CCOC)c(=O)c2sc3ccccc3c21	none
COc1ccc(NC(=O)c2cc([N+](=O)[O-])nn2Cc2ccccc2)c(C)c1	none
C#C[C@]1(O)CCC2C3CCC4=Cc5oncc5CC4(C)C3CCC21C (stereo not given in full)	Cav32 inh -4.8 (no result: CYP2C9 inhib, CYP2C9 act, CYP2C19 inh, CYP2C19 activ)
Cc1ccc(NCCC(=O)c2ccc(Cl)cc2)cc1	CYP2C19 inh 83
Cc1ccc2nc(N3CCN(Cc4nnnn4Cc4ccccc4)CC3)c(C#N)cc2c1	CYP2C9 inhib 89, CYP2C19 inh 78
CC1(C)CC(=O)C2=C(C1)Nc1cc3c(cc1C2c1ccc(F)cc1)OCO3 (stereo not given)	none
O=C(NC1CCN(Cc2ccccc2)CC1)C1CCCN(c2nnc(-n3cccc3)s2)C1 (stereo not given)	none
CN(/N=C/c1cccs1)c1cc(=O)n(C)c(=O)[nH]1	none (no result: CYP2C9 inhib, CYP2C9 act, CYP2C19 inh, CYP2C19 activ)
CC(C)Oc1ccc(N2CC(C(=O)Nc3ccc4c(c3)OCO4)CC2=O)cc1 (stereo not given)	none
Cc1cc(NS(=O)(=O)c2ccc(CC(C)C)cc2)no1	CYP2C9 inhib 90.0, CYP2C19 inh 72.5
CC(C)(Oc1ccc(CCNC(=O)c2ccc(Cl)cc2)cc1)C(=O)O	none (no result: CYP2C9 inhib, CYP2C9 act, CYP2C19 inh, CYP2C19 activ)
CCC(C)c1c(O)nc(SCC(=O)c2ccccc2)[nH]c1=O (stereo not given)	CYP2C9 inhib 54
CC(=O)c1cc(-c2ccc(F)cc2)n(CC(=O)NCc2cccs2)c1C	CYP2C19 inh 81 (no result: Cav32 inh)
CCCCNC(=O)COC(=O)c1cc(S(=O)(=O)N2CCCCCC2)ccc1OC	CYP2C19 inh 55

Assay outcomes deposited in PubChem by several laboratories.
